According to article PMC7819943, “Rice protein-binding microarrays: a tool to detect cis-acting elements near promoter regions in rice”:
The full ranking holds about 35,000 sequences; the median of “fluorescence intensity (a.u.)” is about 10,000, and the highest 2% start at about 52,000. This is one part of a sample in which the highest values are shown more often than they occur.

Each sequence was assayed against T1, OsWOX13 (Oryza sativa, UniProt Q5QMM3 1-267) (assay: protein-binding microarray (RPBM); PBS, 2% BSA, 51.3 ng/ul salmon testes DNA, 50 uM zinc acetate, 200 nM TF, 25 C, 1 h; high values mean tight binding). Conditions: protein: recombinant; tags: N-terminal polyhistidine and DsRed monomer fusion (pET32a); label: CyDye5-dUTP incorporated in the synthesized complementary strand; 3' TTTTT single-stranded linker to array surface; dsDNA, one strand shown.
T1 sequence: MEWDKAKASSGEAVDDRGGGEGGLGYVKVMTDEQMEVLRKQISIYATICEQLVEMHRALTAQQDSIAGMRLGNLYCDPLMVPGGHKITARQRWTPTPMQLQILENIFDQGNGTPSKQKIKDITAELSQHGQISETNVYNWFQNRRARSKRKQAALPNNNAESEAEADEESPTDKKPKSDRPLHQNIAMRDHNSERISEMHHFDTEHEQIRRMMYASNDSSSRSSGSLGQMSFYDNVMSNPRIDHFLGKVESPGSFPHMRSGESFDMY
Summary of the method: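 A custom Agilent array was converted to double-stranded form by primer extension with Cy5-dUTP and blocked with 2% BSA. Protein at 200 nM in PBS with 2% BSA, salmon testes DNA and 50 µM zinc acetate was applied for 1 h at 25 °C, followed by washing. The proteins were polyhistidine–DsRed N-terminal fusions of transcription factors, expressed in E. coli BL21-CodonPlus and Ni–NTA-purified. The binding signal is per-feature fluorescence intensity (arbitrary units) from an Axon 4000B scanner.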

| Sequence | binding signal |
| --- | --- |
| ACAAAACCATTTGTGATTTTCTTTGAGTGCCCAGTTTTGTCGGAGTCACCTAGTGCAG | 3210 fluorescence intensity (a.u.) |
| GTTGATTTCACGACCTGCTCGCTGAGGAATGGAGGTCCAGCGGAGTCACCTAGTGCAG | 3180 fluorescence intensity (a.u.) |
| GATATTAGATTGGCTATAGATGAATTGGAGTTAGTAGTGGCGGAGTCACCTAGTGCAG | 52700 fluorescence intensity (a.u.) |
| TTAAAATTTATATGTTAAATTATAGTGGTTTAAAATTTCACGGAGTCACCTAGTGCAG | 8530 fluorescence intensity (a.u.) |
| CCAAATTCATCTTAATGTTTGATTATGATCAGCATCTTATCGGAGTCACCTAGTGCAG | 4610 fluorescence intensity (a.u.) |
| GCTAATTATAGTTTAATTAGGCTTAATAAATTTACAGTTTCGGAGTCACCTAGTGCAG | 42300 fluorescence intensity (a.u.) |
| GATTAATTGAAAGTTTACATGGACGACGTTGACTCGGGGCCGGAGTCACCTAGTGCAG | 54700 fluorescence intensity (a.u.) |
| GATGTGACTGAAAAGTTGTATGTGTATGACAGGTTGATGTCGGAGTCACCTAGTGCAG | 8260 fluorescence intensity (a.u.) |
| TCTACTAATTTAAAGTTGCAGTGTTCCTCCTCCCTCCTACCGGAGTCACCTAGTGCAG | 10700 fluorescence intensity (a.u.) |
| CTTAATAACTTTCTCGGATTTAATGTGTGACTCACCATTCCGGAGTCACCTAGTGCAG | 3340 fluorescence intensity (a.u.) |
| TCTAATTACTTCATGATTTGATAATTTGGTGTTACAGTAACGGAGTCACCTAGTGCAG | 52400 fluorescence intensity (a.u.) |
| ATGTATTTGCTATTAAATTAATTATAGATGATTTAGAGCTCGGAGTCACCTAGTGCAG | 16300 fluorescence intensity (a.u.) |
| ACTAGCTAAATTATACCATGTTAACTTATACTATATTAGTCGGAGTCACCTAGTGCAG | 9700 fluorescence intensity (a.u.) |
| GAAAATTAGTAGAGAACTAATTAGGGATAAAGTCATTATTCGGAGTCACCTAGTGCAG | 13000 fluorescence intensity (a.u.) |
| ATTATTTGTGATTTGATTGCTAGTGATTTGAACTAATGGCCGGAGTCACCTAGTGCAG | 64300 fluorescence intensity (a.u.) |
| CATAACTAATTAGTAACACAAAGAATATTGATTAGATGATCGGAGTCACCTAGTGCAG | 43100 fluorescence intensity (a.u.) |
| TAAACTTAATTTTAAAATCATAATTCAGAAATGTGGTGAACGGAGTCACCTAGTGCAG | 30500 fluorescence intensity (a.u.) |
| CTAGTAATAACACTGACATCAATTAGCAATTTAGCATCCGCGGAGTCACCTAGTGCAG | 13200 fluorescence intensity (a.u.) |
| TGTATGCGATTTGATTAAACTTTTAAAATGTTGATTATTACGGAGTCACCTAGTGCAG | 4680 fluorescence intensity (a.u.) |
| AAGGATTAGATATGATTCAATCTTTTGGTTCAAAGTTCTTCGGAGTCACCTAGTGCAG | 6590 fluorescence intensity (a.u.) |
| TAAGTAATTATTTATTCTTTTCATATCATTTGATTCATTGCGGAGTCACCTAGTGCAG | 15400 fluorescence intensity (a.u.) |

| Sequence | binding signal |
| --- | --- |
| GACAGGATTATCACCTATTTGTCAACAGTTCACCAGGAGCCGGAGTCACCTAGTGCAG | 3360 fluorescence intensity (a.u.) |
| TTAAATTGACTATAGTTGATTTGTAGCCTACAATTGGCAGCGGAGTCACCTAGTGCAG | 64600 fluorescence intensity (a.u.) |
| GATCAATTAATATGGAATTTAAAAGTTCAATTAATATGGACGGAGTCACCTAGTGCAG | 8910 fluorescence intensity (a.u.) |
| TATGCAGTTTTACAATAATTTAATTAAAGTACAGTTTTGTCGGAGTCACCTAGTGCAG | 5420 fluorescence intensity (a.u.) |
| TATAAATTTAGTTAAATATATATAAAGAAGTTTGACTTATCGGAGTCACCTAGTGCAG | 9160 fluorescence intensity (a.u.) |
| AATAAATTGTATTAATAACAAATTAGTCTATTCTATTAAACGGAGTCACCTAGTGCAG | 24100 fluorescence intensity (a.u.) |
| TATATGGATTAACAGATAATTAGCAGCGGGGTTAGCAAAACGGAGTCACCTAGTGCAG | 21000 fluorescence intensity (a.u.) |
| TTTCAAATCTCAAATTGAAAGTTTTCAAAATTTTCAAATCCGGAGTCACCTAGTGCAG | 3760 fluorescence intensity (a.u.) |
| CATTTGATTGTATTTCCATCTTATTCTTAATCTGTATAAGCGGAGTCACCTAGTGCAG | 32100 fluorescence intensity (a.u.) |
| AGCCACGCAATCAATTAAATAATTAAGATAGGTACACGTGCGGAGTCACCTAGTGCAG | 26400 fluorescence intensity (a.u.) |
| TGAAATTGGAATGATGTGAAGGAAAAGTTGGAAGTTTGTGCGGAGTCACCTAGTGCAG | 20700 fluorescence intensity (a.u.) |
| GTGTAATTACACTACGATTGTACTGTAATTACATCTGTCACGGAGTCACCTAGTGCAG | 29900 fluorescence intensity (a.u.) |
| CATGAATTGGAAGATTTGATGCACTGATACTCCATGAAGACGGAGTCACCTAGTGCAG | 8060 fluorescence intensity (a.u.) |
| TTGAGATGATTTACTATTAATTTAGTCTATTGTTGAGATGCGGAGTCACCTAGTGCAG | 35700 fluorescence intensity (a.u.) |
| CCTAATTGACAAATGATTTCACCACGTCCCTTTCCATTTTCGGAGTCACCTAGTGCAG | 34200 fluorescence intensity (a.u.) |
| TCCTAATTGTACAATTAATTAAATTAAGTACAGTCCTATGCGGAGTCACCTAGTGCAG | 53000 fluorescence intensity (a.u.) |
| CTTTAAACAGTTTGAGTGAATTTAGGGGTACATATTTCTGCGGAGTCACCTAGTGCAG | 6070 fluorescence intensity (a.u.) |
| GGTATGATAAACTTGACTAATTATACCATTGGATCATTGTCGGAGTCACCTAGTGCAG | 11000 fluorescence intensity (a.u.) |
| TAACTAATTATGTACTAACAAATTAGCTAGTCTACCATGCCGGAGTCACCTAGTGCAG | 56600 fluorescence intensity (a.u.) |
| TGTAATTGATAAATATAAATTTACTTTAGGCATGTTTGATCGGAGTCACCTAGTGCAG | 55700 fluorescence intensity (a.u.) |
| ACATATATAAGTTGATTGATTTGTTATTATAGACGACGAGCGGAGTCACCTAGTGCAG | 55400 fluorescence intensity (a.u.) |
